Screens: PubChem, National Center for Advancing Translational Sciences (NCATS)
This is one part of a sample in which hits are shown more often than they occur.
NTMT1 inh – NTMT1 methyltransferase inhibition; NTMT1 MTase-Glo SAH luminescence, purified enzyme; Potency, µM (top dose mostly 114 µM), usual class: inhibitors; 59,000 tested, 2.5% active; AID 1645870; further: nearly all actives have a fitted effect of over 65% in size
Target sequence (Q9BV86 whole entry, looked up): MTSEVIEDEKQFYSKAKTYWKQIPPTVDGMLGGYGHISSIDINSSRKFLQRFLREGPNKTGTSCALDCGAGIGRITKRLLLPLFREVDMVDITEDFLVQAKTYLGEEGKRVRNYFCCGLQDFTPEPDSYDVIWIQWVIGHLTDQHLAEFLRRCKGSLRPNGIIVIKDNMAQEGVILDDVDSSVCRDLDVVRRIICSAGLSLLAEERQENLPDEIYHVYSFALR
p53null 32C tox – p53 null cell cytotoxicity, permissive temperature | H1299-neo p53 null cells, ATP luminescence, 24 h, 32C | 55,000 tested, 0.62% active | Potency, µM (series often up to 46.1 µM), hits mostly cytotoxic; further: nearly all actives have a fitted effect of over 55% in size
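AC50 values derive from Hill modelling of qHTS concentration-response data (up to 46 uM) in H1299-neo cells. Cells were treated 24 h at 32C following overnight attachment at 37C; viability was read as cellular ATP.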
p53null 39C kill – kills p53 null cells at the nonpermissive temperature; H1299 p53-null (neo) cells, 39C, ATPlite viability, 24 h; Potency, µM (highest dose often 46.1 µM), usual class: cytotoxic; 55,000 tested, 0.97% active; further: nearly all actives have a fitted effect of over 50% in size
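H1299 lung cancer cells, p53-null (H1299-neo) or expressing p53 A138V (H1299-p53A138V), were plated overnight at 37C, then exposed to compounds at up to 46 uM for 24 hr at 39C. Viability was read by ATP-based luminescence.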
SKOV3 invasion – ovarian cancer metastasis inhibition, 3D TME model; SKOV3ip1-GFP adhesion/invasion on 3D omental model, fluorescence; Potency, µM (titrated, usually from 45.8 µM), actives largely listed as inhibitors; 46,000 tested, 0.1% active; further: nearly all actives have a fitted effect of over 65% in size
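qHTS, 4-pt dose (0.36-46 umol/L); SKOV3ip1-GFP, 1,200 cells/well, no FBS; primary omental fibroblast/mesothelial co-culture 48 h pre-grown; 2 h RT + 16 h 37 C; PBS wash, 4% PFA; GFP count 488/509 nm.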
CLK4 KinaseGlo – confirmation of human CLK4 kinase inhibitors, SAR round 2; shares compounds with NTMT1 inh; AID 493204; recombinant Clk4, Kinase-Glo ATP luminescence, 4.5 h; 90 tested, 90% active; Potency, µM (top dose mostly 76.9 µM), most hits filed as inhibitors
Sfp qHTS opt – Sfp PPTase inhibition, chemistry optimization | shares compounds with NTMT1 inh | purified Sfp PPTase enzyme activity, qHTS | Potency, µM (titrated, usually from 114 µM), actives largely listed as inhibitors | 230 tested, 78% active | AID 540350
HM489 growth – B. subtilis HM489 growth inhibition; shares compounds with NTMT1 inh; B. subtilis HM489 (acpS-) growth, BacTiter-Glo, 5 h; Potency, µM (highest dose often 114 µM), usual class: inhibitors; 220 tested, 50% active; AID 540353
Sfp PPTase gel – Sfp PPTase inhibition, gel-based detection; shares compounds with NTMT1 inh; purified Sfp PPTase, gel-based product detection; Potency, µM (top dose mostly 250 µM), actives largely listed as inhibitors; 220 tested, 54% active; AID 540355
Sfp inh gel – Sfp phosphopantetheinyl transferase inhibition, gel detection. shares compounds with NTMT1 inh. purified Sfp PPTase, gel-based product detection. Potency, µM (doses to about 250 µM), most hits filed as inhibitors. 45 tested, 90% active. AID 602362
Sfp SAR2 – inhibits B. subtilis Sfp PPTase in second SAR round | 230 tested, 87% active | shares compounds with NTMT1 inh | Potency, µM (series often up to 57.1 µM), usual class: inhibitors | purified Sfp enzyme, PPTase activity, qHTS
hGST A1-1 inh – hGST A1-1 enzyme inhibition, Sfp SAR counter-screen; Potency, µM (highest dose often 114 µM), actives largely listed as inhibitors; shares compounds with NTMT1 inh; 55 tested, under 10 active; hGST A1-1 enzyme activity counter-screen, qHTS
HSD17B4 counter – counter-screen for HPGD inhibitors: human HSD17B4 inhibition. shares compounds with NTMT1 inh. purified HSD17B4, estradiol/NAD+, NADH fluorescence. Potency, µM (highest dose often 57.1 µM), actives largely listed as inhibitors. 230 tested, 10% active
ALDH1A1 inh – ALDH1A1 (human) inhibition, HPGD counter-screen. Potency, µM (highest dose often 57.1 µM), most hits filed as inhibitors. shares compounds with NTMT1 inh. 230 tested, 93% active. recombinant ALDH1A1, NADH fluorescence, propionaldehyde/NAD+
NNMT counter – blocks human NNMT methyltransferase. shares compounds with NTMT1 inh. NNMT MTase-Glo luminescence, SAH detection. Potency, µM (doses to about 57.1 µM), most hits filed as inhibitors. 120 tested, 10% active. AID 1645878
Large screens that a line does not name were inactive (follow-up assays come after a bar, where shown). The call rests on the fitted dose curve; in most records, active means well fitted curve in the direction sought with a large enough effect; inconclusive means small, poorly fitted or top-dose-only effect, or another doubt; inactive means no such curve, though single readings can be large; an effect the other way counts as inactive or inconclusive.

CCCCNS(=O)(=O)c1ccc2nc(NC(=O)c3cccnc3)sc2c1	p53null 39C kill inconclusive, SKOV3 invasion inconclusive
O=C(Nc1cccc(C(F)(F)F)c1)c1cccs1	none (no result: p53null 32C tox, p53null 39C kill, SKOV3 invasion)
Cn1sc(=O)n(Cc2ccccc2)c1=O	NTMT1 inh 7.9µM (no result: p53null 32C tox, p53null 39C kill, SKOV3 invasion) | NNMT counter 1.6µM
CC(=O)c1ccc(N2CCN(C(=S)Nc3cc(C)ccn3)CC2)cc1	NTMT1 inh inconclusive (no result: p53null 32C tox, p53null 39C kill, SKOV3 invasion) | Sfp qHTS opt 5.9µM | HM489 growth 17µM | Sfp PPTase gel 5µM | Sfp SAR2 1µM | HSD17B4 counter inconclusive | ALDH1A1 inh 7.6µM
CS(=O)(=O)CCNCc1ccc(-c2ccc3ncnc(Nc4ccc(OCc5cccc(F)c5)c(Cl)c4)c3c2)o1	none (no result: p53null 32C tox, p53null 39C kill) | CLK4 KinaseGlo inactive
O=C1CCCC2=C1C(c1[nH]ncc1Cl)NC(=NCc1ncc[nH]1)N2 (stereo not drawn)	none (no result: p53null 32C tox, p53null 39C kill, SKOV3 invasion)
COc1cc(NC(=S)N2CCN(c3ccccn3)CC2)cc(OC)c1	none (no result: NTMT1 inh, p53null 32C tox, SKOV3 invasion)
